Assay [1] is described as follows: qHTS Assay for Identifying Gametocytocidal Compounds (AID 743244).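 Further: on the % scale 0 is the no-effect control and ±100 the full control effect; actives lower the fluorescent signal which means gametocytes are killed.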 As to conditions: P. falciparum 3D7 stage III-V gametocytes, alamarBlue, 72 h; max response: hits give low values. In a few lines:
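Compounds are pinned into medium, gametocytes (stage III–V, 3D7, 20,000 cells/well) added, and plates held 72 h at 37 °C in 5% CO2. AlamarBlue follows for 24 h before fluorescence reading.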
Background: Quantitative high-throughput screening tests each substance at several concentrations.

Assay [2] is described as follows: qHTS assay for measurement of the activity of small molecule inhibitors on Zika virus induced Caspase-3 activity in human iPSC derived neural progenitor cells (hNPCs) (AID 1224857). Further: nearly all actives have a fitted effect of over 65% in size. Further: potency means the concentration at half of the fitted maximal effect. In a few lines: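 Pretreat hNPCs with compound 1 h; infect ZIKV 2 FFU/cell; 6 h 37 C, 5% CO2; Caspase-Glo 3/7, 30 min RT; luminescence; normalize to no-virus and virus-only wells.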

The nature of assay [3]: qHTS assay for small molecule agonists of the antioxidant response element (ARE) signaling pathway measured by Nrf2-dependant transcriptional activity (AID 720636; active means well fitted curve in the direction sought with a large enough effect in the repeat runs; an effect the other way counts as inactive or inconclusive;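 further: HepG2 cells with an ARE-driven luciferase reporter; % of control where 0% means no effect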). In a few lines: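 Attachment 6 hr at 37 C, then compound versus DMSO vehicle for 16 hr in ARE-luc HepG2 cells (1% dialyzed FBS); luminescence recorded 30 min after ONE-Glo addition at room temperature.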
The nature of assay [4]: qHTS assay for cell viability of the p53RE-bla HCT-116 cell line (AID 743292). Further: on the % scale 0 is the no-effect control and ±100 the full control effect; nearly all actives have a fitted effect of over 55% in size. In a few lines:
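Compound-exposed HCT-116 (p53RE-bla) cells, 4,000 per well, were kept 16 h at 37 C following a 5 h preincubation. Cell number was estimated from total ATP by CellTiter-Glo luminescence read after 30 min at room temperature.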

A short description of assay [5]: qHTS assay for small molecule antagonists of the retinoid-related orphan receptor gamma (ROR-gamma) signaling pathway - cell viability counter screen (AID 720652; active means well fitted curve in the direction sought with a large enough effect in the repeat runs; an effect the other way counts as inactive or inconclusive;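 further: CHO reporter cells with doxycycline-induced ROR-gamma expression; series mostly up to about 92 µM; compound exposure lasted 16 hr before ATP read; on the % scale 0 is the no-effect control and ±100 the full control effect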). In a few lines:
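Counter screen in CHO cells carrying TET-inducible ROR-gamma and an ROR response element-luciferase reporter; cells plated 5 hr, compound pinned, doxycycline added, then 16 hr at 37 C. Viability read as intracellular ATP by CellTiter-Glo luminescence.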

Assay [6] can be described thus: qHTS assay for small molecule agonists of the antioxidant response element (ARE) signaling pathway measured by Nrf2-dependant transcriptional activity - cell viability counter screen (AID 720653; active means well fitted curve in the direction sought with a large enough effect in the repeat runs; an effect the other way counts as inactive or inconclusive; further: on the % scale 0 is the no-effect control and ±100 the full control effect). As to conditions: ARE-bla HepG2 viability, CellTiter-Glo ATP luminescence, 16 h; hits give low values. In a few lines:
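Cytotoxicity counter screen: intracellular ATP quantified by CellTiter-Glo luminescence in the same ARE-bla HepG2 plates, after 16 h compound exposure and a 2 h beta-lactamase substrate step.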

Assay [7] is described as follows: qHTS assay for cell viability of HEK293 cells (AID 743288). Further: on the % scale 0 is the no-effect control and ±100 the full control effect; nearly all actives have a fitted effect of over 50% in size. As to conditions: ATP luminescence (CellTiter-Glo), 18 h, hits give low values. In a few lines: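 HEK293 parental, 2,000 cells/well; ≥5 h pre-incubation 37 C; pintool compound addition; 18 h, 37 C; CellTiter-Glo 30 min RT; luminescence read.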

SMILES strings stand for the structures. “And” between values parts separate entries of the source, which are not always exact repeats. Identical values can stand only once. Records with an inconclusive call do not appear. Values without a mark were called inactive. The source made the active and inactive calls. Unless noted, the call rests on the fitted dose curve; in most records, active means well fitted curve in the direction sought with a large enough effect; inconclusive means small, poorly fitted or top-dose-only effect, or another doubt; inactive means no such curve, though single readings can be large; an effect the other way counts as inactive or inconclusive.

Regarding `CCCCN1C[C@H](O)[C@@H](O)[C@H](O)[C@H]1CO`, the max response in assay [1] was 2.05%. The Potency result in assay [2] is “inactive”.
Consider `Oc1c(Cl)cc(Cl)c(Cl)c1Cc1c(O)c(Cl)cc(Cl)c1Cl`, for which the molecule was classed as inactive in assay [3] and in assay [4]. Besides, in assay [1], the max response is 14.7%. For the same molecule, the Potency entry in assay [2] was “inactive”.
As for `COc1ccc(C(=O)c2ccccc2)c(O)c1`, the molecule was classed as inactive in assay [5] and in assay [4]. For the same molecule, the max response was 6% and -1.76% in assay [6]; -10.7% in assay [1]; -9.22% and -8.85% in assay [7]. Further, the Potency result in assay [2] was “inactive”.
As to `CCCCCCCCCCCCCCCC(=O)O`, the outcome in assay [3] and in assay [4] was inactive. In addition, the max response was -12.5% in assay [6], 2.07% in assay [1] and -2.84% in assay [7]. The Potency entry in assay [2] was “inactive”.
For `CC(=C(CCOC(=O)C(C)C)SSC(CCOC(=O)C(C)C)=C(C)N(C=O)Cc1cnc(C)nc1N)N(C=O)Cc1cnc(C)nc1N`, in assay [1], the max response was -5.02%. Also, the Potency in assay [2] was 11.2 µM (active).
On to `Oc1ccc(Cl)cc1Cc1cc(Cl)ccc1O`, for which the outcome in assay [5] and in assay [4] was inactive. The max response in assay [1] was 0.972%. The Potency result in assay [2] was “inactive”.
Regarding `NCCNc1cccc2ccccc12`, the outcome in assay [3] and in assay [4] was inactive. The max response is -8.07% and -42.5% in assay [6]; -10.4% and -20.5% in assay [7]. Further, the Potency entry in assay [2] is “inactive”.
With `CCOC(=O)C(C#N)=C(c1ccccc1)c1ccccc1`, in assay [1], the max response was -6.54%. The Potency result in assay [2] is “inactive”.
On the same counts, the results for `CN1CCC(OC(c2ccccc2)c2ccccc2)CC1` are -7.17% and “inactive”.
As for `C[C@H]1[C@H]2CC[C@H]3[C@@H]4CC=C5C[C@@H](N(C)C)CC[C@]5(C)[C@H]4CC[C@]23CN1C`, the max response in assay [1] was -6.8%. For the same molecule, the Potency result in assay [2] is “inactive”.

These data come from PubChem BioAssay (NCATS).
